Assay outcomes as filed in PubChem.
PostGolgi yeast – growth inhibition of a yeast mutant, post-Golgi transport screen; post-Golgi transport phenotypic cell assay; inhibition, % at 10 µM; hit rate 0.9% among 98,000; AID 739;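 also: yeast cells grown in 1536-well plates; yeast grown about 18 h at 30C before absorbance read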
S1P2 blocker – antagonists of human S1P2 receptor | O95136 | cell-based S1P2 antagonist assay, inhibition at 5 uM | inhibition, % at 5 µM | hit rate 0.21% among 97,000; in the data active = inhibition above about 45%;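 also: CRE beta-lactamase reporter cells expressing human S1P2 stimulated with S1P; 0% = agonist at EC80 alone and 100% = agonist plus reference antagonist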
Target sequence (O95136 whole entry, looked up): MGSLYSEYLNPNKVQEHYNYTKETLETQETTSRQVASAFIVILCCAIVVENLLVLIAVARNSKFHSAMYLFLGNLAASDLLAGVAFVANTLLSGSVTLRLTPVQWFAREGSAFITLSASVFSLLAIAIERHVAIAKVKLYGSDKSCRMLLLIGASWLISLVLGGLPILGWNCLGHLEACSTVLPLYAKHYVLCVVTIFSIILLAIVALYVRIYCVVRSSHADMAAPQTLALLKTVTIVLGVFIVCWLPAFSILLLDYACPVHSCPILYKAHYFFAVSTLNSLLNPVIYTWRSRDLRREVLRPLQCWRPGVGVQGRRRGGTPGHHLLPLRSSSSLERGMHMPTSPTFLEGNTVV
PostGolgi ctrl – inhibits growth of the yeast control strain; hit rate 5% among 98,000; efflux-deficient yeast background strain, growth absorbance A615, 16 h; inhibition, % at 10 µM
GALR2 ag – GALR2 (human) receptor agonism. hit rate 0.48% among 140,000. AID 803. activation, % (test concentration not listed). GALR2-expressing cells, agonist activation read-out. O43603; in the data active = activation above about 5%, passing the limit was not always enough;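 also: 0% = vehicle buffer wells and 100% = reference agonist at full effect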
GALR2 blocker – antagonists of human galanin receptor 2 (GALR2) | hit rate 0.39% among 140,000 | inhibition, % at 4 µM | O43603 | GALR2-expressing cells, antagonist mode; in the data active = inhibition above about 27%;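 also: cells stimulated with galanin 1-16 at roughly its EC80; 0% = agonist challenge control and 100% = basal control without agonist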
S1P2 ag – S1P2 (human) receptor agonism | S1P2-expressing cell line, agonist reporter read-out | O95136 | activation, % at 4.5 µM | hit rate 0.46% among 97,000; in the data active = activation above about 16%;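 also: 0% = vehicle low control and 100% = maximal reference agonist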
GALR2 ag confirm – GALR2 (human) agonism confirmed. shares compounds with GALR2 ag. GALR2-expressing cells, agonist activation. activation, % at 5.6 µM. hit rate 10% among 460. AID 864; in the data active = activation above about 8.4%;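 also: 0% = buffer-only vehicle wells and 100% = full reference agonist response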
BLA act counter – counter-screen for GALR2 agonists: beta-lactamase reporter activators; shares compounds with GALR2 ag; CHO NFAT-bla reporter, beta-lactamase FRET activation; hit rate 10% among 460; AID 865; activation, % at 5.6 µM;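 active = activation above the screen-wide mean activation plus 3 SD, cut at about 8% in these data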;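 also: 0% = DMSO with PBS wells and 100% = thapsigargin positive control wells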
The depositor's hits bear a star; / = no result given. Many of the other results were omitted from the sample, so hits are more common in it than they were. Rule as the data show it, unless noted: active = inhibition above about 30%; inactive = the rest.

SMILES	PostGolgi yeast	S1P2 blocker	PostGolgi ctrl	GALR2 ag	GALR2 blocker	S1P2 ag	GALR2 ag confirm	BLA act counter
CCOC(=O)N1CCN(C(=O)CSCC(=O)Nc2nc(-c3cccs3)cs2)CC1	/	-17	/	-2	6	-2	/	/
COCC(C)NC(=O)COc1ccc(Cl)cc1Cl (configuration not stated)	2	8	-1	10	-7	-11	-1	-2
CC(Oc1ccc(Cl)cc1)C(=O)NNC(=S)NC(=O)c1ccco1 (configuration not stated)	/	/	/	-1	4	/	/	/
Nc1c(C(=O)Nc2ccc(S(=O)(=O)N3CCCC3)cc2)sc2nc3ccc(OC(F)(F)F)cc3cc12	/	/	/	18*	6	/	7	2
CCc1cc(=O)oc2c(CN3CCN(C)CC3)c(O)c(Cl)cc12	-2	-39	5	12*	-22	11	1	3
CCOC(=O)C1CCN(CCC(=O)Nc2cccc(Cl)c2)CC1	3	4	7	-2	4	-7	/	/
CCCN1C(=O)/C(=C2\SC(N3CCCCC3)=NC2=O)c2ccccc21	3	-26	39*	59*	2	-5	1	0
Cc1csc(NC(=O)c2cc3c(s2)-c2ccccc2OC3)n1	-6	-6	4	9	4	-1	3	6
COC(=O)C(C)Sc1nc2c(c(-c3ccc(OC)cc3)c1C#N)-c1ccccc1C2=O (configuration not stated)	/	-2	/	-1	4	-4	/	/
COc1ccc(-c2n[nH]c(C)c2-c2cc(OC)ccc2O)cc1	-2	-5	19	9	-10	-3	0	1
COc1ccc(Nc2sc(C(=O)c3ccc(Cl)cc3)c(N)c2C(=O)Nc2ccccc2OC)cc1	-10	-13	10	14*	-7	-2	-2	-2
COc1cc(NC(=S)N2CCCC(CO)C2)c(OC)cc1Cl (configuration not stated)	/	/	/	0	-1	/	/	/
CC1CCCC(NC(=S)NC(=O)c2ccccc2Br)C1C (configuration not stated)	/	/	/	0	-7	/	/	/
CCc1cc2c(CN3CCN(CCO)CC3)cc(=O)oc2cc1O	-6	11	10	11	-3	4	1	4
O=C(Cc1ccccc1)NC(=S)Nc1cc(C(F)(F)F)ccc1Cl	-20	1	1	8.4*	-14	-5	6	8
N#CC1=C(N)Oc2n[nH]c(-c3ccccc3)c2C12C(=O)Nc1ccccc12 (configuration not stated)	-4	/	4	11*	14	/	-1	-3
Cc1ccc(C(=O)NC(=S)Nc2ccc(NC(=O)c3cccc(Cl)c3)cc2)cc1	/	/	/	10*	-2	/	5	5
COC(=O)CCS(=O)(=O)c1nc(-c2ccccc2)cc(C(F)(F)F)n1	0	-11	57*	11	8	-2	0	2
O=C(NCCc1ccccc1)C(=O)N/N=C/c1ccccc1C(F)(F)F	-7	-1	9	10	-4	-5	-1	-1
CN(CC(=O)OCC(=O)c1c(N)n(C)c(=O)n(C)c1=O)S(=O)(=O)c1ccc(Cl)cc1	/	/	/	1	-7	/	/	/
C=CCn1c(-c2ccc(C)cc2)nc2ccccc21	4	-26	18	-1	-3	-1	/	/
Cc1cc(C)cc(NC(=O)/C(C#N)=C/c2cn(CC(=O)NCc3ccco3)c3ccccc23)c1	/	/	/	52*	5	/	26*	24*
CCCn1c2ccccc2c2nnc(SCC(=O)OC)nc21	24	-43	8	-1	9	6	/	/
O=C(N/N=C/c1cccc([N+](=O)[O-])c1)C1CC(=O)N(c2ccc(F)cc2)C1 (configuration not stated)	/	/	/	-1	-3	/	/	/
N/C(=N\O)c1ccc(NC(=O)c2cccs2)cc1	6	/	6	25*	3	/	-1	-2
SMILES	PostGolgi yeast	S1P2 blocker	PostGolgi ctrl	GALR2 ag	GALR2 blocker	S1P2 ag	GALR2 ag confirm	BLA act counter
COC(=O)C1CCN(C(=O)COC(=O)Cn2cnnn2)CC1	-3	6	6	160*	-7	-3	-1	0
Cc1ccc2nc(-c3ccccc3Cl)cc(C(=O)Nc3cc(C)on3)c2c1	4	3	-2	17*	-5	-1	0	0
COc1ccc(C(=O)OCCNC(=O)c2ccncc2)cc1OC	/	/	/	0	-1	/	/	/
O=C1OCCC1Sc1ncnc2sc3c(c12)CCC3 (configuration not stated)	-8	5	2	0	-11	-4	/	/
Cc1cccc(NC(=O)C2CCCN(S(=O)(=O)c3cccc4nsnc34)C2)n1 (configuration not stated)	-3	11	4	11*	-10	-1	-1	-1
CCOC(=O)c1c(CSC(=N)N)n(-c2ccc(Br)cc2)c2cc(Br)c(OC(C)=O)cc12	/	/	/	34*	-9	/	-4	-19
CCc1ccc(NC(=O)CSc2nnc(CC)c(CC)n2)cc1	-2	-33	3	22*	-7	-2	-1	-4
CCC1(C)Cc2ccccc2-c2nc(NCCO)n(-c3ccccc3)c(=O)c21 (configuration not stated)	/	-2	/	-2	5	-2	/	/
O=C(COc1ccccc1)N1CCN(c2ncnc3c2cnn3-c2ccccc2)CC1	9	-2	7	0	-12	-7	/	/
Cc1sc2nc(CSc3nnc(Cc4cccs4)n3C3CCCCC3)[nH]c(=O)c2c1C	7	2	-4	-1	12	-7	/	/
Cc1ccc(C(=O)N2CCN(c3ccc([N+](=O)[O-])c(NCc4ccco4)c3)CC2)cc1	0	25	28	-2	-2	-4	/	/
COc1cc(CN2CCN(c3ccccc3F)CC2)c([N+](=O)[O-])cc1OC	/	/	/	-1	5	/	/	/
Cc1c(C(=O)N/N=C/c2ccc(-c3ccccc3[N+](=O)[O-])o2)sc(N)c1C#N	/	/	/	16*	16	/	9.2*	11*
CC1=C(C(=O)OCc2ccccc2)C(c2ccc(C#N)cc2)NC(=O)N1CCCC(=O)O (configuration not stated)	/	/	/	-1	-2	/	/	/
Cc1cccn2c(=O)c3cc(C(=O)NCc4cccnc4)c(=N)n(C(C)C)c3nc12	-1	-16	9	9	-9	8	1	3
COc1ccc(/C=C/C(=O)Nc2nonc2NC(C)=O)cc1	/	/	/	-2	5	/	/	/
O=S(=O)(Cc1ccc(Cl)cc1)N1CCN(Cc2ccccc2)CC1	-3	-17	5	-2	0	-1	/	/
CCCCCCc1cc2cc(S(=O)(=O)c3ccc(F)c(Cl)c3)c(=O)oc2cc1O	/	/	/	19*	8	/	26*	50*
COc1cccc(C2CC3(CC(C)(C)NC(=S)N3)Oc3cc(O)ccc32)c1 (configuration not stated)	/	/	/	0	1	/	/	/
Cc1ccc2nc(SCC(=O)N(CC(C)C)c3c(N)n(CC(C)C)c(=O)[nH]c3=O)[nH]c2c1	17	-14	3	40*	-6	3	-1	-2
Cc1cc(C(F)F)nn1CC(=O)NCc1ccccc1F	/	-25	/	-2	-2	0	/	/
C=C(C)CN1CCN(c2c(CCC#N)c(C)c(C#N)c3nc4ccccc4n23)CC1	0	/	1	12*	2	/	3	1
O=C(COc1ccccc1)Nc1sc2c(c1C(=O)NCc1cccnc1)CCCC2	-3	16	10	10	-8	-3	4	-2
CC(C)=N/N=C1/NC(=O)C(CC(=O)Nc2cc(Cl)ccc2C)S1 (configuration not stated)	/	/	/	0	-4	/	/	/
